# Test results published in the supplement of paper PMC10849652.
# About 7,900 targets were measured; listed, in parts, are those with a hit and a random draw of the rest. About 0.6% of all pairs of compound and target were hits. Unmarked numbers belong to inactive results.
# Compound: O=C(CCCCCCC(=O)Nc1ccccc1)NO [vorinostat]
# Experiment: log2 fold change, soluble protein after heating vs DMSO (PISA); higher = thermal stabilisation; K562 cells, 10 uM, 30 min; active = over 0.2 and 3.5 SD of the protein, either way, in both replicates (recomputed)
# In short: (§1)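 Thermal stability values are relative to control samples and come from duplicates. They are expressed as log2 fold changes. For measurement, K562 cells (2×10^6 cells/mL) received 10 μM compound for 30 min, and aliquots were heated for 3 min over 48°C-58°C, pooled, and extracted at 4°C in PBS with 0.5% NP-40. Soluble protein, the supernatant after 21,000xg for 90 min, was quantified by TMTpro 16plex LC-MS/MS with equalised channel sums.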
# Sequence of UniProt P12235 (P12235 whole entry, looked up): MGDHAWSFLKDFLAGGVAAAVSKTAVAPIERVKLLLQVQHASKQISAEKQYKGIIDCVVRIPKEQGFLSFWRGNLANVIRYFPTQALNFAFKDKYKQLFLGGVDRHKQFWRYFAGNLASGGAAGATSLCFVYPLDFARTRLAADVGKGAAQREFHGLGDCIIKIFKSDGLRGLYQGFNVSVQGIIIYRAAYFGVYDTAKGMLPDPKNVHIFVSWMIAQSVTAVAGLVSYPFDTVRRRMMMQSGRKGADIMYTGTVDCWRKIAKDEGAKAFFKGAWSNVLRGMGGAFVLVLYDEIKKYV
# Sequence of UniProt Q9H4I9 (Q9H4I9 whole entry, looked up): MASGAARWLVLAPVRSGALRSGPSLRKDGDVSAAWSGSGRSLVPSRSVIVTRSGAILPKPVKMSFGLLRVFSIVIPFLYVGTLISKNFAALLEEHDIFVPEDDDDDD
# Sequence of UniProt O75663 (O75663 whole entry, looked up): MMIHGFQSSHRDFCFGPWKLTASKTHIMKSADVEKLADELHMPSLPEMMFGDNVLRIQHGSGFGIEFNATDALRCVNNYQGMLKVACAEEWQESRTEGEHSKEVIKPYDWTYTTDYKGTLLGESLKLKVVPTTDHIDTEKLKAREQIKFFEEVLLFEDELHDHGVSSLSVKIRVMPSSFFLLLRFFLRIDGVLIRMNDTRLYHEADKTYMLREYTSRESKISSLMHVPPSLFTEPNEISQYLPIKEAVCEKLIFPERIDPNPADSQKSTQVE
# Sequence of UniProt O75494 (O75494 whole entry, looked up): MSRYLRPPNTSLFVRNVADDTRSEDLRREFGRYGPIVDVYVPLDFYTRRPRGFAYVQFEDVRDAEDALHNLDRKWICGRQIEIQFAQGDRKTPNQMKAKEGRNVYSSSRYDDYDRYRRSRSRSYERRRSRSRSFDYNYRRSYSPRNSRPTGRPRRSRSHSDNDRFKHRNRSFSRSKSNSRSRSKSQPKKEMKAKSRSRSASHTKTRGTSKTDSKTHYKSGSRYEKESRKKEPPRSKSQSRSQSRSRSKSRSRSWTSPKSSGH
# Sequence of UniProt Q9NZ01 (Q9NZ01 whole entry, looked up): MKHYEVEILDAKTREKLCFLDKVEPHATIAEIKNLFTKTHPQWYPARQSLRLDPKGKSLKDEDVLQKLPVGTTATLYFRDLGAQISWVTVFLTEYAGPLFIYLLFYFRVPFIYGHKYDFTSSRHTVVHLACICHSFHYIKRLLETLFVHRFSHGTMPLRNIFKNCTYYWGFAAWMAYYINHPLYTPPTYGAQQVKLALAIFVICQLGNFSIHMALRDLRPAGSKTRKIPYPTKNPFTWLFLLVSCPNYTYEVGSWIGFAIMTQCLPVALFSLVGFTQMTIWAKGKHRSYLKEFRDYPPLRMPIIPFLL
# Sequence of UniProt Q9UHB9 (Q9UHB9 whole entry, looked up): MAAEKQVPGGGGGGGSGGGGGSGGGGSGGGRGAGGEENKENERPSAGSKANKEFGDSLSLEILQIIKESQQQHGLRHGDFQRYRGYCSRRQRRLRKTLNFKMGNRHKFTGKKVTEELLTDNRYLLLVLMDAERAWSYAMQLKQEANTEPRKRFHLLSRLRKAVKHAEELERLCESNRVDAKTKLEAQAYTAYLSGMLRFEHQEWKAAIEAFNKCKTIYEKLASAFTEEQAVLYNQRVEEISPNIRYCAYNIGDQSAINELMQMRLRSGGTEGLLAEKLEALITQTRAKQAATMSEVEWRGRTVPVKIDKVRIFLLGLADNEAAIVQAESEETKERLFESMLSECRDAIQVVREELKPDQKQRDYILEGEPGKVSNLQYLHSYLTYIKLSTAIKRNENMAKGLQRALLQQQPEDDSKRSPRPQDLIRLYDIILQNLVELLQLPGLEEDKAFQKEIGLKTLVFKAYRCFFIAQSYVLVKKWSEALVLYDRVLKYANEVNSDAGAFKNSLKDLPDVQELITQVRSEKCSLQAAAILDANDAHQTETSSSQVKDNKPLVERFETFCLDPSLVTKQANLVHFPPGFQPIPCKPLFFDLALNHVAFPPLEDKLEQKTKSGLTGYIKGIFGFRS
# Sequence of UniProt Q8N1S5 (Q8N1S5 whole entry, looked up): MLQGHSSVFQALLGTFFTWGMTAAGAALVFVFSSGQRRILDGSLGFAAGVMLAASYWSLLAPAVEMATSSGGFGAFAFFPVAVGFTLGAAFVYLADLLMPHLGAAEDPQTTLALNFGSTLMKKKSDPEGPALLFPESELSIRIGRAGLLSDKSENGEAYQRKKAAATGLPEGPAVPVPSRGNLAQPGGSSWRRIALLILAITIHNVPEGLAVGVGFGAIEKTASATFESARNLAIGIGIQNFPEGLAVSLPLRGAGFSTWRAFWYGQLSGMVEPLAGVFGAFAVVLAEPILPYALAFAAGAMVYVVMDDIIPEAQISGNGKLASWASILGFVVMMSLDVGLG
# Sequence of UniProt Q92797 (Q92797 whole entry, looked up): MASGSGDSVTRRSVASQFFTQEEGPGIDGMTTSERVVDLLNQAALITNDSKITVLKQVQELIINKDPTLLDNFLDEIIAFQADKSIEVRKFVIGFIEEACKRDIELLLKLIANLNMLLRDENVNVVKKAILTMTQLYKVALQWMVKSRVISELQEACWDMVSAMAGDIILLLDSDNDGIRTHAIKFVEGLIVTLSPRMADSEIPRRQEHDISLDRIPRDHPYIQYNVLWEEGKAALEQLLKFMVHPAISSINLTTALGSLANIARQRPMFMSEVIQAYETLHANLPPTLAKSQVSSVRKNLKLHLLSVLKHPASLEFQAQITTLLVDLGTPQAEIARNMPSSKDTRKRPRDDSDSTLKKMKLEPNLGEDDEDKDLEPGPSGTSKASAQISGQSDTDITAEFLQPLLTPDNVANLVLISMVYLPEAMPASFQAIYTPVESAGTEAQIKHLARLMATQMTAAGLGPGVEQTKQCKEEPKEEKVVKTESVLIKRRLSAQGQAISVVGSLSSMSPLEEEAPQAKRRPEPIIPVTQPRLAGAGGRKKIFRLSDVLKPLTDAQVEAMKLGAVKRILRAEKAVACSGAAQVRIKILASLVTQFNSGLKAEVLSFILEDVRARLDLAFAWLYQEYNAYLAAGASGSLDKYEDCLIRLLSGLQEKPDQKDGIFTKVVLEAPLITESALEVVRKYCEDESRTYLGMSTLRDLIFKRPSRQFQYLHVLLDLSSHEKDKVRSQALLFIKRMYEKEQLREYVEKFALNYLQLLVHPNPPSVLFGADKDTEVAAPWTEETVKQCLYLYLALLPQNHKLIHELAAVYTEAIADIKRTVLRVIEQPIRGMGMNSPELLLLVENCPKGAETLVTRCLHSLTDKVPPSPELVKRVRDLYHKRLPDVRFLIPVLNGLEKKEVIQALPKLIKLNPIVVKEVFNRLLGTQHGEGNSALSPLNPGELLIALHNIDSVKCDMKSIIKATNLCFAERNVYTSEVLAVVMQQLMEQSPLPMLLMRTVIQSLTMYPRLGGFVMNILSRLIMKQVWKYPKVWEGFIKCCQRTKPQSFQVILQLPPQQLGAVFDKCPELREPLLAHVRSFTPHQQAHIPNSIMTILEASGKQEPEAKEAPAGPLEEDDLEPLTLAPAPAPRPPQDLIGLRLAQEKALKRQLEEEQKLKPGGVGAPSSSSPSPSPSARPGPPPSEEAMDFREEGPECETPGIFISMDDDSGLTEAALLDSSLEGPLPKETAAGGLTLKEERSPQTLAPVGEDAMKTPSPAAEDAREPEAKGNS
# Sequence of UniProt Q658P3 (Q658P3 whole entry, looked up): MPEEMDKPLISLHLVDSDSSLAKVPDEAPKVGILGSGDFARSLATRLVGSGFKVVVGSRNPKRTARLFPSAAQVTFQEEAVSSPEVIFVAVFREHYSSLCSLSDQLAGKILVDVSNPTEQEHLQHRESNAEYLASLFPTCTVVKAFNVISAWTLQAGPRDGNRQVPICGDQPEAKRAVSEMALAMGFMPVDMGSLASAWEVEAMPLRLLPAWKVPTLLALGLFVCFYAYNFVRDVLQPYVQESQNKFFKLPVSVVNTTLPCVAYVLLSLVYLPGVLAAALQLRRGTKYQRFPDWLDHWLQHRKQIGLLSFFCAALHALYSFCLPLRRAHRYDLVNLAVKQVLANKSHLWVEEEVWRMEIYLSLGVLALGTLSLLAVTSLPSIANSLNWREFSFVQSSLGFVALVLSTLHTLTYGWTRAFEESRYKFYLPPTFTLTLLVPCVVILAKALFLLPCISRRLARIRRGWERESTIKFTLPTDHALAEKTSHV
# Sequence of UniProt Q92609 (Q92609 whole entry, looked up): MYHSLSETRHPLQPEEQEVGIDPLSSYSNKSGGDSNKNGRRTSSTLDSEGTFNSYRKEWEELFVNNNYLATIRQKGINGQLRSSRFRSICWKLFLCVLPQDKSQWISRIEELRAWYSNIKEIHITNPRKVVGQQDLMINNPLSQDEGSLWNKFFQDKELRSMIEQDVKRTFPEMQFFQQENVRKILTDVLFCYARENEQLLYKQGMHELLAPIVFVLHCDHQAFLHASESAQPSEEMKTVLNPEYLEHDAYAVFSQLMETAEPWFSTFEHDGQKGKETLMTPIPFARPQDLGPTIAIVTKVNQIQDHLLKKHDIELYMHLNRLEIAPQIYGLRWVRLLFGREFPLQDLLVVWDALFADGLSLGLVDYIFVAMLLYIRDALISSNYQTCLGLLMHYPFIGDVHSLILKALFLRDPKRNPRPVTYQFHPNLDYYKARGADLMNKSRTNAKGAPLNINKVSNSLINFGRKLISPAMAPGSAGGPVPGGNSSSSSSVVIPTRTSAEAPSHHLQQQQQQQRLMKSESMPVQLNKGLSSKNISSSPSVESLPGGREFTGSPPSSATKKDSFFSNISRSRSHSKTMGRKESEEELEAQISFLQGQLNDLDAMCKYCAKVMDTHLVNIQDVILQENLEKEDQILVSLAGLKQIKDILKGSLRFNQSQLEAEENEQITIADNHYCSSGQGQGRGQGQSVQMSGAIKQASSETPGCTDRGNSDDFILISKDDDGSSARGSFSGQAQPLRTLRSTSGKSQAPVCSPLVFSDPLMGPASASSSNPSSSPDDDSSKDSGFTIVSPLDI
row,Target,log2 fold change
1,TECR (UniProt Q9NZ01),0.064
2,SRSF10 (UniProt O75494),0.048
3,TBC1D5 isoform 2 (UniProt Q92609),0.086
4,SRP68 (UniProt Q9UHB9),0.08
5,SYMPK (UniProt Q92797),0.11
6,STEAP3 isoform 2 (UniProt Q658P3),0.086
7,SLC25A4 (UniProt P12235),-0.12
8,SLC39A11 (UniProt Q8N1S5),-0.063
9,SMDT1 (UniProt Q9H4I9),-0.038
10,TIPRL (UniProt O75663),0.095

# Compound: O=C(CCCCCCNC(=O)c1cnc(N(c2ccccc2)c2ccccc2Cl)nc1)NO [citarinostat]
# Experiment: as above
# In short: as §1
row,Target,log2 fold change
1,TCERG1 (UniProt O14776),0.129
2,SPCS2 (UniProt Q15005),0.224
3,SP3 (UniProt Q02447),-0.147
4,SRSF6 (UniProt Q13247),-0.068
5,SPTBN1 (UniProt Q01082),-0.009
6,SNX15 (UniProt Q9NRS6),0.113
7,SLC29A3 (UniProt Q9BZD2),-0.123
8,SRSF11 (UniProt Q05519),0.046
9,SLC35B4 (UniProt Q969S0),-0.009
10,SLC27A2 (UniProt O14975),0.059
11,SPPL2B (UniProt Q8TCT7),0.05
12,SMPD4 isoform 4 (UniProt Q9NXE4),-0.039
13,SLC9A6 isoform 2 (UniProt Q92581),0.025
14,TGFBI (UniProt Q15582),-0.056
15,TACC2 (UniProt O95359),0.003
16,STXBP5 (UniProt Q5T5C0),0.024
17,STOM (UniProt P27105),0.007
18,SRSF7 (UniProt Q16629),-0.132

row,Target,log2 fold change
1,SYNE2 isoform 2 (UniProt Q8WXH0),0.053
2,SLC38A9 (UniProt Q8NBW4),0.004
3,TBRG4 (UniProt Q969Z0),0.128
4,SMARCA4 (UniProt P51532),0.102
5,TFR2 (UniProt Q9UP52),0.033
6,TECR (UniProt Q9NZ01),0.07
7,SRSF10 (UniProt O75494),-0.153
8,TBC1D5 isoform 2 (UniProt Q92609),0.111
9,SRP68 (UniProt Q9UHB9),0.095
10,SYMPK (UniProt Q92797),0.051
11,STEAP3 isoform 2 (UniProt Q658P3),0.013
12,SLC25A4 (UniProt P12235),-0.021
13,SLC39A11 (UniProt Q8N1S5),-0.059
14,TMBIM6 isoform 2 (UniProt P55061),0.05
15,SMDT1 (UniProt Q9H4I9),0.002
16,SLC35A1 (UniProt P78382),0.047
17,TIPRL (UniProt O75663),0.069

# Compound: O=C(O)c1ccc2c(c1)nc(Nc1cccc(Cl)c1)c1ccncc12 [silmitasertib]
# Experiment: as above
# In short: as §1
row,Target,log2 fold change
1,TCERG1 (UniProt O14776),0.022
2,SPCS2 (UniProt Q15005),-0.001
3,TK1 (UniProt K7ERV3),-0.039
4,SP3 (UniProt Q02447),0.046
5,STARD3 (UniProt Q14849),0.053
6,SRSF6 (UniProt Q13247),-0.254
7,SPTBN1 (UniProt Q01082),0.127
8,SNX15 (UniProt Q9NRS6),0.276
9,SLC29A3 (UniProt Q9BZD2),0.047
10,SRSF11 (UniProt Q05519),-0.099
11,SLC35B4 (UniProt Q969S0),-0.034
12,SLC27A2 (UniProt O14975),0.083
13,SPPL2B (UniProt Q8TCT7),-0.037
14,SMPD4 isoform 4 (UniProt Q9NXE4),0.085
15,SLC9A6 isoform 2 (UniProt Q92581),0.027
16,TGFBI (UniProt Q15582),0.114
17,TACC2 (UniProt O95359),0.116
18,STXBP5 (UniProt Q5T5C0),0.041
19,STOM (UniProt P27105),0.067

row,Target,log2 fold change
1,SRSF7 (UniProt Q16629),-0.144
2,SYNE2 isoform 2 (UniProt Q8WXH0),-0.056
3,SLC38A9 (UniProt Q8NBW4),0.035
4,TBRG4 (UniProt Q969Z0),0.074
5,SMARCA4 (UniProt P51532),-0.017
6,TFR2 (UniProt Q9UP52),-0.001
7,TECR (UniProt Q9NZ01),0.025
8,SRSF10 (UniProt O75494),0.103
9,TBC1D5 isoform 2 (UniProt Q92609),0.031
10,SRP68 (UniProt Q9UHB9),0.08
11,SYMPK (UniProt Q92797),0.167
12,STEAP3 isoform 2 (UniProt Q658P3),0
13,SLC25A4 (UniProt P12235),0.009
14,SLC39A11 (UniProt Q8N1S5),0.078
15,TMBIM6 isoform 2 (UniProt P55061),-0.206
16,SMDT1 (UniProt Q9H4I9),0.041
17,SLC35A1 (UniProt P78382),0.021
18,TIPRL (UniProt O75663),-0.032
